Source: PubChem (National Center for Advancing Translational Sciences (NCATS))
This is a sample that favours compounds with a hit; in the whole collection about 9.4% have one here.
ELG1 genotoxic – qHTS screen for small molecules that induce genotoxicity in human embryonic kidney (HEK293T) cells expressing luciferase-tagged ELG1 | HEK293T ELG1-luciferase reporter, luminescence, 16 h | Potency, µM (doses to about 46 µM), inactives show at the highest dose activity change, positive = activation, actives largely listed as activators | 330,000 compounds, 1.3% hits; note: % of control where 0% means no effect; nearly all actives have a fitted effect of over 60% in size
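16 hr compound incubation (37 °C, 5% CO2) of HEK293T cells carrying luciferase-tagged ELG1; luciferase then measured by ONE-Glo luminescence after 30 min at RT.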
Rab9 prom act – qHTS Assay for Rab9 Promoter Activators. Huh7 Rab9 promoter-luciferase reporter, luminescence, 24 h. Potency, µM (series often up to 9.22 µM), for the others: at the top dose activation, negative = inhibition, most hits filed as activators. 320,000 compounds, 2.8% hits. AID 485297, 2010; note: % of control where 0% means no effect; nearly all actives have a fitted effect of over 60% in size
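Quantitative HTS format; Huh7 Rab9-luciferase reporter cells (1500/well) receive compound 2 h post-plating, incubate 24 h at 37 °C, then get luciferase reagent for 10 min before luminescence reading.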
FLuc counter – qHTS profiling assay for firefly luciferase inhibitor/activator using purifed enzyme and Km concentrations of substrates (counterscreen for miR-21 project). purified FLuc, Km substrates, luminescence inhibition. Potency, µM (doses to about 57.5 µM), for the others: at the highest dose activity change, negative = inhibition, hits mostly inhibitors. 360,000 compounds, 6.9% hits. AID 588342, 2011;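 note: plate controls were vehicle for no effect and reference inhibitor for full effect; nearly all actives have a fitted effect of over 55% in size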
Target sequence (P08659 whole entry, looked up): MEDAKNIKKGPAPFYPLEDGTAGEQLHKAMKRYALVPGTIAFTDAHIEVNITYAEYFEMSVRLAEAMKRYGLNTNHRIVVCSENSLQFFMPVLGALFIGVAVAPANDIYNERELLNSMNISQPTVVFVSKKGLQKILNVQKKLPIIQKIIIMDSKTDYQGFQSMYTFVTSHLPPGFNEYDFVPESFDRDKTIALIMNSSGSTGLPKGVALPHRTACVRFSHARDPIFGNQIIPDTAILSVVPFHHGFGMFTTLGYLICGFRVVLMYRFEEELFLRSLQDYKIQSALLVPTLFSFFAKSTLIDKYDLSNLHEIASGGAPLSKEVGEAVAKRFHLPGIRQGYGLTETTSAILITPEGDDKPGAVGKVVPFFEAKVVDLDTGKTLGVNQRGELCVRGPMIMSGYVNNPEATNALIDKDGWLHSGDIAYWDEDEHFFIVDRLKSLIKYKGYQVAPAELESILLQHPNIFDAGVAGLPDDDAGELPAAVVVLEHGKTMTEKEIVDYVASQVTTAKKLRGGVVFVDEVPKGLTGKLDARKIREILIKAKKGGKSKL
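Biochemical qHTS of compounds, final roughly 60 µM downward over six points, against 10 nM purified firefly luciferase using Km concentrations of substrates (10 uM D-luciferin, 10 uM ATP) in Tris acetate pH 7.5 buffer; luminescence output.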
NPC1 promoter act – qHTS Assay for NPC1 Promoter Activators; Huh7 NPC1 promoter luciferase reporter, 24 h; Potency, µM (doses to about 9.22 µM), for inactives: at the top dose activation, usual class: activators; 320,000 compounds, 2.4% hits; note: % of control where 0% means no effect; nearly all actives have a fitted effect of over 60% in size
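Huh7 cells stably carrying NPC1 promoter–luciferase, plated in Opti-MEM with 10% FBS for 2 h, were exposed to compound in DMSO for 24 h at 37 °C; luciferase reagent was added for 10 min and luminescence read.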
SMN2 splice enh – qHTS Assay for Enhancers of SMN2 Splice Variant Expression. HEK293 SMN2-luciferase splicing reporter, luminescence, 30-36 h. Potency, µM (highest dose often 46.1 µM), without a hit: at the top dose activity change, positive = activation, usual class: activators. 210,000 compounds, 2.8% hits; note: % of control where 0% means no effect; nearly all actives have a fitted effect of over 55% in size
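qHTS luciferase splicing reporter: luminescence rises when SMN2 exon 7 is included in transfected HEK293 cells. Compound exposure lasted 30-36 h at 37C, with 4.5 mM final sodium butyrate as control, followed by a ONE-Glo read.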
ELG1 repair inh – qHTS screen for small molecules that inhibit ELG1-dependent DNA repair in human embryonic kidney (HEK293T) cells expressing luciferase-tagged ELG1 | 330,000 compounds, 2.3% hits | HEK293T ELG1-luciferase reporter, luminescence, 16 h; DNA damage induced by 5-fluorouridine | Potency, µM (top dose mostly 46.1 µM), without a hit: top-dose activity change, negative = inhibition, hits mostly inhibitors; note: % is set by controls: 0 for no effect and ±100 for the full control effect; nearly all actives have a fitted effect of over 55% in size
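Quantitative HTS, concentration-response format. 2,000 cells/well co-treated with 5-fluorouridine and compound, 16 hr in 5% CO2 at 37 °C; ONE-Glo luminescence read after 30 min.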
The depositor's hits bear a star; u = inconclusive; x = not tested or not shown; [ ] = dose if it differs, or a comment. Calls come from the whole dose curve; as a rule, active = well fitted curve in the direction sought with a large enough effect; inconclusive = small, poorly fitted or top-dose-only effect, or another doubt; inactive = no such curve, though single readings can be large; an effect the other way counts as inactive or inconclusive. Potency is the fitted concentration of half-maximal effect.

SMILES	ELG1 genotoxic	Rab9 prom act	FLuc counter	NPC1 promoter act	SMN2 splice enh	ELG1 repair inh
CC(CNC(=O)Cn1ccc2cc(S(=O)(=O)N3CCCCCC3)ccc21)c1ccccc1 (centres undefined)	x	x	-19%	x	x	x
CCN(CC)c1ccc(NC(=O)CCCOc2cccc(C)c2)cc1	-9%	-3%	1%	-1%	-8%	-24%
COc1cccc(/C=N/NC(=O)CCc2ccccc2)c1	3%	1%	11µM*	1%	-4%	10%
O=C(NCc1ccccc1F)c1ccc(CSc2nc3cccnc3n2Cc2ccccc2)cc1	x	x	-1%	x	x	x
Cc1cccc(Nc2nnc(SC/C(O)=C(\C#N)c3nc4ccccc4[nH]3)s2)c1	1%	0%	17µM*	-2%	10%	1%
COc1ccc(C(=O)NC(=O)NC2(C(Cl)(Cl)Cl)OCCO2)cc1	0.65µM*	0.25µM*	0.95µM*	0.35µM*	2.2µM*	u
COc1ccccc1C(=O)OCc1cc(=O)n2c(C)csc2n1	x	x	19µM*	x	x	x
CC(=O)Nc1ccc(NC(=O)c2ccccc2CCc2ccccc2)cc1	-6%	-4%	-2%	1%	32µM*	-18%
C=CCn1c(COc2ccc3c(c2)CCCC3)nnc1SCC(=O)Nc1cccc(SC)c1	-8%	8%	13µM*	11%	8%	2%
Nc1nonc1-c1nc2ccccc2n1CC(=O)N/N=C/c1ccc(-c2cccc(C(=O)O)c2)o1	5%	-3%	27µM*	0%	14%	u
Cc1cnc(CNc2ncnc3ccc(-c4cccc(C#N)c4)cc23)cn1	x	x	x	x	-1%	x
CCCc1nnc(-c2cc(OC)c(OC)c(OC)c2)o1	6%	-1%	1%	1%	u	2%
CCOc1ccccc1C(=O)N(Cc1ccco1)Cc1ccccc1F	x	x	-5%	x	-20%	x
Cc1ccco1	x	x	x	x	5%	x
O=C(CN1CCCCC1)N/N=C/c1ccc(Cl)cc1	3%	7%	-13%	-1%	x	11%
O=C(NCCc1ccc(Cl)cc1)C1CCN(Cc2cc3ccccc3n2Cc2ccccc2)CC1	x	x	-6%	x	x	x
CCOC(=O)c1ccc(-c2ccc(C=O)o2)cc1	u	u	24µM*	u	x	u
Cc1ccc(-c2cc(C(=O)O)c3cc(Br)ccc3n2)o1	-4%	4%	11µM*	5%	19%	9%
O=C(Cc1ccccc1)NCCc1csc2nc(-c3ccc(Cl)cc3)nn12	x	x	-6%	x	x	x
O=C(c1cccc(C(=O)N2CCN(c3ccccc3F)CC2)c1)N1CCN(c2ccccc2F)CC1	-19%	-3%	6%	-1%	-49%	16µM*
O=C(O)C/C(=C\c1ccccc1)C(=O)O	x	x	x	x	-1%[9.22 µM]	x
CCOc1ccccc1NC(=O)Cn1ncc2c(=O)oc3ccc(C)cc3c21	x	x	1%	x	-12%	x
O=C(COC(=O)c1ccco1)Nc1ccccc1	-1%	-4%	u	-2%	12%	5%
Cc1cc(C(=O)CSc2ccc(F)cc2)cc(C)c1O	u	17%	19µM*	12%	x	u
FC(F)(F)c1ccc(-c2noc(-c3ccccc3Br)n2)cc1	x	x	11µM*	x	x	x
SMILES	ELG1 genotoxic	Rab9 prom act	FLuc counter	NPC1 promoter act	SMN2 splice enh	ELG1 repair inh
CCOc1ccccc1-c1cc(C(=O)N/N=C/c2ccc3c(c2)OCO3)c2ccccc2n1	2%	2%	-16%	1%	29%	u
CC(=O)c1ccc(Nc2ccc(-c3ccccc3F)nn2)cc1	u	0.5µM*	4.8µM*	0.71µM*	7.1µM*	u
CCOC(=O)Cc1csc(NC(=O)C(NC(=O)C2CCC(C)CC2)C(C)C)n1 (centres undefined)	-6%	-22%	2%	-9%	x	8.2µM*
O=C(NC[C@H](O)c1ccccc1)c1ccccc1	x	x	x	x	14µM*	x
COc1cc2c(cc1OC)C(c1cc(OC)c(O)c(OC)c1)CC(=O)N2 (centres undefined)	x	x	-1%	x	13%	x
Cc1ccc(C(c2sc3nc(-c4ccco4)nn3c2O)N2CCC3(CC2)OCCO3)cc1 (centres undefined)	x	x	-15%	x	x	x
O=C(Nc1nccs1)c1ccccc1Br	7%	27%	u	6%	x	u
CC(C)Cc1ccc(C(=O)NCCOc2ccccc2)o1	3.3µM*	0.79µM*	0.95µM*	0.32µM*	x	u
N/C(=N\OC(=O)c1ccc(F)cc1)c1nonc1N	4%	-8%	1.5µM*	-2%	11%	u
O=C(N/N=C/c1ccccc1C(F)(F)F)c1ccc(O)cc1	u	u	11µM*	u	28%	u
O=C(CSc1nc(=O)[nH]c2c1CCCC2)Nc1ccccc1C(F)(F)F	x	x	-1%	x	x	x
Cc1nnc2n(Cc3ccccc3)c(=O)c3c4c(sc3n12)CCCC4	1%	4%	0%	7%	8%	3%
COc1ccc(-c2noc(CSc3nnc(Cc4ccccc4)n3-c3ccc(F)cc3)n2)cc1	x	x	-4%	x	-20%	x
COc1cccc(/C=C2\SC(=O)N(CC(=O)NC3CCS(=O)(=O)C3)C2=O)c1 (centres undefined)	6%	0%	17µM*	-14%	x	8%
COc1ccccc1NC(=S)NNC(=O)c1ccc(Cl)cc1Cl	4%	28%	11µM*	12%	16µM*	u
CC(C)CC1(C(=O)NCC2CC2)C=CCN1C(=O)c1ccccc1 (centres undefined)	x	x	x	x	13µM*	x
CN(C)C(=S)Nc1cccc(F)c1	-7%	-1%	0%	-1%	x	2%
c1ccc(CCNc2ncnc3c2cnn3-c2ccccc2)cc1	u	1.6µM*	6.7µM*	3.2µM*	11µM*	u
